# Test results: PubChem BioAssay AID1578 (Sanford-Burnham Center for Chemical Genomics, 2009)
# Among all 290,000 compounds or so, about 3,000 (1%) were called active. The sample as a whole holds a higher share of actives than the screen did. A number with no mark means an inactive call. Cut-off read from the data, not from the text of the source: active = inhibition mostly above about 36% (no sharp cut-off); inactive = mostly below about 34%.
# Test: NOD1 signaling inhibitors, primary screen, cell-based, luminescence, uHTS (AID 1578);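 note: HEK-293T reporter cells stimulated with the NOD1 agonist gamma-tri-DAP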
# Conditions: NOD1-driven NF-kB luciferase reporter cells, at 4 µM, hits give high values
row,Structure (SMILES),inhibition
1,Nc1ccc(Oc2ccc(Br)cc2)cc1,-35.5%
2,Cc1ccc2cc3cc(C(=O)NC4CCCCC4)oc3nc2c1,-36.4%
3,N#CC(C#N)=C1C=CC=CN1/C(=C\c1ccco1)C(=O)c1ccccc1,-25.3%
4,CCn1cc(CN2CCc3c([nH]c4ccccc34)C2c2ccc(F)c(OC)c2)c(C)n1 (centres undefined),-23.6%
5,N#CC(c1nc2ccccc2nc1N1CCCC1)S(=O)(=O)c1ccccc1 (centres undefined),10.2%
6,COc1ccc(N2CC(C(=O)Nc3ccccc3C(=O)NC3CC3)CC2=O)cc1 (centres undefined),-5.8%
7,CCOc1ccc(C(=O)Nc2nnc(S(=O)(=O)N3CCCCC3)s2)cc1,2.6%
8,O=C(CN1CCc2ccccc2C1)NCC(=O)Nc1ccc(F)cc1,-25.2%
9,COc1cc(C2C(C#N)=C(N)N(c3cccnc3)C3=C2C(=O)CC(C)(C)C3)ccc1O (centres undefined),9.6%
10,COC(=O)c1cc(-c2ccc(F)cc2)n(-c2ccccc2)n1,-3.9%
11,COCCN(Cc1cc2cc3c(cc2nc1Cl)OCO3)C(C)=O,6.5%
12,COC(=O)CNC(=O)C(NC(=O)c1ccc(Cl)cc1)C(C)C (centres undefined),1.3%
13,Cc1ccc(NC(=O)Cn2ncc3c([nH]c4ccccc43)c2=O)cc1Cl,1.5%
14,C[C@H]1CCC[C@]2(C)C[C@H]3OC(=O)C(CN4CCCCCC4)[C@H]3C=C12 (some centres undefined),34% (active)
15,COc1cccc(C=Nc2cccnc2)c1O,-7.3%
16,Nc1nonc1C(=O)N/N=C/c1ccc(-c2cccc([N+](=O)[O-])c2)o1,5.4%
17,Cc1ccc(NC(=O)c2ccoc2C)cc1C,112% (active)
18,CC1CCCN(S(=O)(=O)c2ccc(NC(=O)Cn3nnc(-c4ccccc4F)n3)cc2)C1 (centres undefined),-31.2%
19,CCC(C)C(NC(=O)C(CC(C)C)NC(=O)C(CO)NC(=O)C1CCC(=O)N1)C(=O)OC (centres undefined),-36%
20,O=C(CN1CCCCCC1)NCc1ccccc1,-25.9%
21,C=C1CC2C=C(NC(C)=O)CC(C1)C2 (centres undefined),-6.6%
22,Cc1cc(-c2ccc(C)c(S(=O)(=O)NCc3ccc(Br)cc3)c2)on1,72.5% (active)
23,COc1ccc(O)c(/C=C2/SC(=S)N(Cc3ccccc3)C2=O)c1,-3.5%
24,Cc1ccc(C(C)C)c(OCC(=O)Nc2cccc(S(=O)(=O)NC3=NCCCCC3)c2)c1,53.3% (active)
